From PubChem BioAssay (NCATS)
Values joined by “and” are separate entries in the source; they are usually repeats but may differ in a detail not shown here. Equal values may be shown once. Records with an inconclusive call do not appear. Active and inactive are the calls of the source. Unless noted, the call rests on the fitted dose curve; in most records, active means well fitted curve in the direction sought with a large enough effect; inconclusive means small, poorly fitted or top-dose-only effect, or another doubt; inactive means no such curve, though single readings can be large; an effect the other way counts as inactive or inconclusive.

Columns and labels:
[1] = biological target: Cellular tumor antigen p53 (Homo sapiens) (UniProt P04637); experiment: Primary qHTS for small molecule compounds that upregulate eGFP-tagged delta133p53alpha (in N-terminal) cells. (AID 2060322); settings: NCI-H358 eGFP-delta133p53alpha fluorescence, 24 h; activation: stronger effect = higher value;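 further: cells pre-induced with doxycycline then dosed without doxycycline; series mostly up to about 56 µM; 0% = DMSO vehicle and 100% = reference activator; nearly all actives have a fitted effect of over 75% in size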
Procedure, shortened: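 NCI-H358 cells pre-induced 24 h with 10 ng/ml doxycycline for eGFP-delta133p53alpha, plated dox-free and exposed 24 h at 37C to titrated compounds. Fixed, Hoechst-stained; gated GFP peak intensity by laser scanning cytometry, normalized to DMSO (0%) and 57.5 uM 5-azacytidine (100%).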

[2] = biological target: Aldehyde dehydrogenase, mitochondrial (Homo sapiens) (UniProt P05091); experiment: qHTS for Inhibitors of the Aldehyde Dehydrogenase Family (ALDH2) Validation screens (AID 2061302; active means well fitted inhibition curve with a large enough effect; title and protocol of this record describe different tests;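 further: plate controls were DMSO vehicle for no effect and maximal DPI positive control response for full effect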)
[3] = biological target: Retinaldehyde dehydrogenase 3 (Homo sapiens) (UniProt P47895); experiment: qHTS for Inhibitors of the Aldehyde Dehydrogenase Family (ALDH1A3) Validation screen (AID 2061312); further: on the % scale 0 is the no-effect control and ±100 the full control effect; nearly all actives have a fitted effect of over 45% in size

Sequence of Cellular tumor antigen p53 (Homo sapiens) (P04637 whole entry, looked up): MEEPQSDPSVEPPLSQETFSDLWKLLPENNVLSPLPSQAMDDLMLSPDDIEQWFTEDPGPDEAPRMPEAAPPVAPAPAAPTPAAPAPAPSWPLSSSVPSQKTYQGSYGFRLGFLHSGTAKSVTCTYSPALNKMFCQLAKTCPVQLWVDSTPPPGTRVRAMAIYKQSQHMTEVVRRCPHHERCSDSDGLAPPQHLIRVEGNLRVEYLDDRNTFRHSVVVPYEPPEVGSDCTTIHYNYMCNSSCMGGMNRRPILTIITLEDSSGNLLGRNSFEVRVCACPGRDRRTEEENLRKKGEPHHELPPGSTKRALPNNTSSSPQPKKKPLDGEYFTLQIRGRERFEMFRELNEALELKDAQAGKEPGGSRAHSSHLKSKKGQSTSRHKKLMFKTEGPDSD

C[C@@H](CN1CCC(Cc2ccccc2)CC1)[C@@H](O)c1ccc(O)cc1
inactive: activation [1] -9.23% | Potency [2] | Potency [3]

COC(=O)C1=C(C)NC(C)=C(C(=O)OC(C)(C)CN(C)CCC(c2ccccc2)c2ccccc2)C1c1cccc([N+](=O)[O-])c1 (configuration not stated)
inactive: activation [1] 17.5% | Potency [2] | Potency [3]

C[N+](C)(C)CCCCCC[N+](C)(C)C
inactive: activation [1] -20.9% and 7.49% and -11.5% | Potency [2] | Potency [3]

CO/N=C(\C(=O)N[C@@H]1C(=O)N2C(C(=O)O)=C(COC(C)=O)CS[C@H]12)c1csc(N)n1
inactive: activation [1] 2.44% | Potency [2] | Potency [3]

COc1ccccc1OCCNCC(O)COc1cccc2[nH]c3ccccc3c12 (configuration not stated)
inactive: activation [1] 23.9% and -57.4% | Potency [2] | Potency [3]

COC(=O)[C@H](NC(=O)c1cc(-c2ccccc2)nc2ccccc12)c1ccccc1
inactive: activation [1] 6.75% | Potency [2] | Potency [3]

CN1C2CCC1CC(OC(c1ccccc1)c1ccccc1)C2 (configuration not stated)
inactive: activation [1] -19.6% | Potency [2] | Potency [3]

CCCOc1ccccc1-c1nc2n[nH]nc2c(=O)[nH]1
inactive: activation [1] -19.5% | Potency [2] | Potency [3]

CC#CCOC(=O)c1c(C)nc2sc3c(c2c1N)CCC(O)C3 (configuration not stated)
inactive: activation [1] -13.8% | Potency [2] | Potency [3]

CN(C)CCCN1c2ccccc2Sc2ccc(Cl)cc21
inactive: activation [1] -15.3% | Potency [2] | Potency [3]

Cn1c(=O)c(-c2c(Cl)cccc2Cl)cc2cnc(Nc3ccc(N4CCOCC4)cc3)nc21
inactive: activation [1] -42.1% | Potency [2] | Potency [3]

CCN(CC)CCOC(=O)c1ccc(N)cc1
inactive: activation [1] -14.2% and -16.3% | Potency [2] | Potency [3]

N[C@@H](Cc1ccc(F)cc1)C(=O)O
inactive: activation [1] -38.4% | Potency [2] | Potency [3]

CCCC(=O)NCCc1c2n(c3ccc(OC)cc13)CCCc1ccccc1-2
inactive: activation [1] -45.5% | Potency [2] | Potency [3]

COC(=O)c1c(C)[nH]c(C)c1C(=O)c1ccccc1Cc1ccccc1
inactive: activation [1] -23.2% | Potency [2] | Potency [3]

Cn1c(=O)[nH]c2ncn(C)c2c1=O
inactive: activation [1] -21.1% | Potency [2] | Potency [3]

NC(=O)CC[C@H](N)C(=O)O
inactive: activation [1] 18.7% | Potency [2] | Potency [3]

C=C1C(=O)O[C@@H]2[C@H]3O[C@]3(C)CCC=C(C)CC[C@@H]12
inactive: activation [1] -45% | Potency [2] | Potency [3]

NC(N)=N[C@@H](CCC(=O)O)C(=O)O
inactive: activation [1] -4.46% | Potency [2] | Potency [3]
